The nature of experiment [1]: Cell Viability - BJ (AID 421).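 Note: potency is the fitted concentration of half-maximal effect; cells exposed to compound for 40 hours at 37 °C before readout.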 The note with it: BJ fibroblast viability, qHTS. The method, boiled down: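 Cytotoxicity in human BJ foreskin fibroblasts is scored as loss of cellular ATP after a 40-hour exposure, measured by luciferase luminescence. Controls are DMSO and 100 uM tamoxifen.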
(In general: In qHTS, concentration-response curves come from the screen itself.)

Experiment [2] in a line: Cell Viability - Jurkat (AID 426;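 active = dose-dependent loss of cell ATP signal giving a full or clear fitted curve, ranked by lower potency value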; note: potency is the fitted concentration of half-maximal effect). The note with it: qHTS. The method, boiled down: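 qHTS, 1536-well; Jurkat E6-1, 5000 cells/well, complete medium; cpd 40 hr, 37 °C; CellTiter-Glo 20 min RT; luminescence. AC50 by Hill fit.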
The nature of experiment [3]: Cell Viability - Hek293 (AID 427;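 active = compounds whose dose-response curve shows a full or clear partial loss of cell viability, called from curve shape rather than a numeric limit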;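 note: potency is the fitted concentration of half-maximal effect; cells exposed to compound for 40 hours at 37 °C before reading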). The note with it: qHTS. The method, boiled down: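 qHTS, human embryonic kidney (adenovirus-transformed) cells; 40 hr cpd, 37 °C; CellTiter-Glo ATP luminescence. Norm: DMSO = 0, 100 uM tamoxifen = 100% inhibition. Hill-fit AC50.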
Experiment [4] in a line: Cell Viability - HepG2 (AID 433).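 Note: potency is the fitted concentration of half-maximal effect; potency for ATP loss meaning cytotoxicity.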 The note with it: qHTS. The method, boiled down:
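Read-out is luciferase-based quantitation of cellular ATP as a measure of viable HepG2 cells after 40 h treatment at 37 °C. Signal decrease is scaled between DMSO-only and 100 uM tamoxifen controls, with AC50 fitted by the Hill equation.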

Experiment [5] is described as follows: Cell Viability - MRC5 (AID 434).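 Note: potency is the fitted concentration of half-maximal effect; potency reflects cytotoxicity seen as loss of intracellular ATP.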 Conditions: MRC5 lung fibroblast viability, qHTS. The method, boiled down: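 MRC5 normal human lung fibroblasts (1500/well) were treated with compounds for 40 hr at 37 °C in complete medium, and viable cells were measured as intracellular ATP by CellTiter-Glo luminescence. AC50 came from Hill fits, normalized to DMSO and 100 uM tamoxifen.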

The nature of experiment [6]: Cell Viability - SK-N-SH (AID 435).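 Note: potency is the fitted concentration of half-maximal effect; compound exposure lasted 40 h at 37 °C.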 The note with it: SK-N-SH neuroblastoma cell viability qHTS. The method, boiled down:
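Luminescent ATP signal served as the viability read-out after 40 hours of compound treatment of human neuroblastoma SK-N-SH cells. Concentration-response data, scaled between DMSO and 100 uM tamoxifen, gave AC50 values by standard Hill modeling.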

The target in experiment [7] is Mitogen-activated protein kinase 10 (Mus musculus) (UniProt Q61831). As to the kind of experiment: JNK3 AlphaScreen Assay (AID 530; active = well fitted curve in either direction with a large enough effect, not every such curve was filed as active;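 note: kinase came from lysate of stimulated human HepG2 cells; signal reports phosphorylation of biotinylated GST-cJun 1-79 at Ser73 with 10 µM ATP; % is set by controls: 0 for no effect and ±100 for the full control effect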). The note with it: JNK3 lysate, c-Jun phosphorylation; series mostly up to 57.1 µM. The method, boiled down:
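Inhibitors reduce antibody binding to phosphorylated biotin-cJun, lowering AlphaScreen luminescence. Lysates from HepG2 cells pre-activated by IL-1beta plus TNF-alpha supplied JNK3; compounds were titrated.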
For orientation: In Alpha technology, singlet oxygen from a donor bead excites a nearby acceptor bead.

Experiment [8] is described as follows: Cell Viability - N2a (AID 540; active = well fitted curve in the direction sought with a large enough effect; an effect the other way counts as inactive or inconclusive;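 note: plate controls were DMSO alone for no effect and tamoxifen control for full effect; nearly all actives have a fitted effect of over 45% in size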). The note with it: N2a mouse neuroblastoma cell viability; activity change, negative = cytotoxicity: at 92.2 µM (top of the series). The method, boiled down: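 Luminescent ATP signal (CellTiter-Glo, 20 min at room temperature) served as the viability read-out after N2a cells were treated with compounds for 40 hours at 37 °C. Concentration-response data were fitted to the Hill equation for AC50.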

Experiment [9] is described as follows: Cell Viability - NIH 3T3 (AID 541; active = well fitted curve in the direction sought with a large enough effect; an effect the other way counts as inactive or inconclusive;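 note: plate controls were DMSO alone for no effect and tamoxifen positive control for full effect; nearly all actives have a fitted effect of over 25% in size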). The note with it: NIH 3T3 cell viability, qHTS; activity change, negative = cytotoxicity: at 92.2 µM (top of the series). The method, boiled down: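 Luminescent ATP signal (CellTiter-Glo) served as the viability read-out after NIH 3T3 cells were exposed to compounds over a concentration range for 40 hr at 37 °C. Hill-equation modelling of concentration-response data gave AC50.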

Experiment [10] in a line: Cell Viability - HUV-EC-C (AID 542; active = well fitted curve in the direction sought with a large enough effect; an effect the other way counts as inactive or inconclusive; note: % is set by controls: 0 for no effect and ±100 for the full control effect; nearly all actives have a fitted effect of over 35% in size). The note with it: HUV-EC-C endothelial cell viability, qHTS; series mostly up to 92.2 µM. The method, boiled down:
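qHTS cytotoxicity: HUV-EC-C, 1000 cells/well, 5 hr settle, compound 40 hr 37 °C, CellTiter-Glo, luminescence. AC50 via Hill equation.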

Our source for the Potency, outcome and activity change, negative = cytotoxicity values is PubChem BioAssay (NCATS).

Results filed as inconclusive are left out. Unmarked numbers belong to inactive results. The source made the active and inactive calls. Unless noted, calls come from the whole dose curve. Some results are limits rather than exact numbers.

For `CCCCC/C=C/C=C/C=O`, the Potency in experiment [1] is more than 92 µM; in experiment [2], 29.6 µM (active); in [3], more than 92 µM; in [4] it was more than 92 µM; in [5] it was more than 92 µM; in [6] it was more than 92 µM. Further, the compound was classed as inactive in experiment [7]. For the same compound, the activity change, negative = cytotoxicity in experiment [8] was -106% (active); in experiment [9], -100% (active). Besides, the Potency entry in experiment [10] is “inactive”.

As to `OC1CCCC1`, the Potency in experiment [1], in [2], in experiment [3], in experiment [4], in experiment [5] and in [6] was more than 92 µM throughout. The outcome in experiment [7] was inactive. Also, the activity change, negative = cytotoxicity in experiment [8] is -9.14%. Also, the Potency result in experiment [9] and in experiment [10] was “inactive” each time.

Take `CCCCCO`: the Potency in [1], in [2], in [3], in experiment [4], in experiment [5] and in experiment [6] was more than 92 µM throughout. Also, the compound was called inactive in experiment [7]. Also, the activity change, negative = cytotoxicity in [8] is 3.49%. The Potency result in experiment [9] and in experiment [10] was “inactive” each time.

On to `Nc1cc(Cl)c(N)c(Cl)c1`, for which the Potency in experiment [1], in [2], in experiment [3], in experiment [4], in [5] and in experiment [6] was more than 92 µM throughout. Also, the result in [7] was inactive. The activity change, negative = cytotoxicity in experiment [8] was -5.31%. Further, the Potency entry in [9] and in experiment [10] was “inactive” in each case.

On to `O=[N+]([O-])c1ccc2nc[nH]c2c1`, for which the Potency in experiment [1], in [2], in experiment [3], in [4], in experiment [5] and in experiment [6] was more than 92 µM in each case. In addition, in experiment [7], the compound was called inactive. Further, the activity change, negative = cytotoxicity in experiment [8] is 4.31%. Further, the Potency result in [9] and in experiment [10] was “inactive” each time.

On to `Nc1ccc(Cl)cc1[N+](=O)[O-]`, for which the Potency in [1], in experiment [2], in experiment [3], in experiment [4], in experiment [5] and in experiment [6] was more than 92 µM each time. In [7], the result was inactive. Further, in experiment [8], the activity change, negative = cytotoxicity is -24.6%. Besides, the Potency result in experiment [9] and in experiment [10] was “inactive” each time.

On to `Clc1ccc(Cl)c(Cl)c1Cl`, for which the Potency in [1], in [2], in [3], in experiment [4], in [5] and in experiment [6] was more than 92 µM in each case. For the same compound, the compound was classed as inactive in experiment [7]. The activity change, negative = cytotoxicity in experiment [8] is -2.29%. Moreover, the Potency entry in experiment [9] and in experiment [10] was “inactive” each time.

For the compound `CCCC(C)CO` (stereo not given), the Potency in [1], in experiment [2], in experiment [3], in experiment [4], in experiment [5] and in experiment [6] was more than 92 µM each time. Further, the compound was called inactive in experiment [7]. Moreover, the activity change, negative = cytotoxicity in [8] was 3.82%. The Potency result in [9] and in experiment [10] was “inactive” in each case.

For `CCOc1cccc(N)c1`, the Potency in [1], in [2], in [3], in experiment [4], in [5] and in experiment [6] was more than 92 µM each time. For the same compound, in [7], the call was inactive. Also, the activity change, negative = cytotoxicity in experiment [8] was 4.96%. Further, the Potency result in experiment [9] and in [10] was “inactive” throughout.

For `Cc1ccc2ncccc2c1`, the Potency in experiment [1], in experiment [2], in experiment [3], in [4], in [5] and in [6] was more than 92 µM in each case. Further, in experiment [7], the compound was classed as inactive. Further, in [8], the activity change, negative = cytotoxicity is 3.92%. Moreover, the Potency entry in experiment [9] and in experiment [10] was “inactive” throughout.

`CCCCCCCCCCCCOCC1CO1` (stereo not given): the Potency in [1], in experiment [2], in [3], in experiment [4], in experiment [5] and in [6] was more than 92 µM each time. In experiment [7], the call was inactive. For the same compound, in [8], the activity change, negative = cytotoxicity is 0.002%. In addition, the Potency entry in [9] and in experiment [10] was “inactive” throughout.

As to `Cc1ccc(C(=O)O)cc1`, the Potency in experiment [1], in experiment [2], in [3], in [4], in [5] and in [6] was more than 92 µM in each case. In addition, in experiment [7], the compound was classed as inactive. Besides, the activity change, negative = cytotoxicity in experiment [8] is 3.7%. Also, the Potency result in experiment [9] and in experiment [10] was “inactive” in each case.

Take `CCCCC(=O)N(C)C`: the Potency in experiment [1], in experiment [2], in experiment [3], in experiment [4], in [5] and in [6] was more than 92 µM throughout. Moreover, the result in experiment [7] was inactive. For the same compound, the activity change, negative = cytotoxicity in experiment [8] was -2.03%. For the same compound, the Potency entry in experiment [9] and in [10] was “inactive” in each case.

Take `CCOCCO`: the Potency in [1], in experiment [2], in experiment [3], in [4], in experiment [5] and in experiment [6] was more than 92 µM each time. Further, the compound was classed as inactive in [7]. For the same compound, in experiment [8], the activity change, negative = cytotoxicity was -17.9%. For the same compound, the Potency entry in [9] and in experiment [10] was “inactive” in each case.

Turning to `Cc1ccccc1C#N`, the Potency in experiment [1], in experiment [2], in [3], in experiment [4], in experiment [5] and in experiment [6] was more than 92 µM each time. The call in experiment [7] was inactive. For the same compound, in [8], the activity change, negative = cytotoxicity was -9.75%. Further, the Potency result in [9] and in experiment [10] was “inactive” in each case.

With `CC(=O)c1ccc([N+](=O)[O-])cc1`, the Potency in experiment [1], in experiment [2], in [3], in experiment [4], in experiment [5] and in [6] was more than 92 µM in each case. Further, the result in [7] was inactive. In [8], the activity change, negative = cytotoxicity was 0.428%. In addition, the Potency result in experiment [9] and in experiment [10] was “inactive” each time.
